Measured values published in the supplement of paper PMC13380429.

system: Vero E6 infected with SARS-CoV-2; assay: morphology score (similarity to uninfected cells); higher = more like uninfected cells; details: 24 h

| SMILES | morphology score |
| --- | --- |
| OC(CNCC(O)C1CCc2cc(F)ccc2O1)C1CCc2cc(F)ccc2O1 (stereo not drawn) [nebivolol] (10 µM) | 0.0502 |
| CCCc1c2oc(C(=O)O)cc(=O)c2cc2c(=O)cc(C(=O)O)n(CC)c12 [nedocromil] (10 µM) | -0.0269 |
| Cc1c2oc3c(C)ccc(C(=O)N[C@@H]4C(=O)N[C@@H](C(C)C)C(=O)N5CCC[C@H]5C(=O)N(C)CC(=O)N(C)[C@@H](C(C)C)C(=O)O[C@@H]4C)c3nc-2c(C(=O)N[C@@H]2C(=O)N[C@@H](C(C)C)C(=O)N3CCC[C@H]3C(=O)N(C)CC(=O)N(C)[C@@H](C(C)C)C(=O)O[C@@H]2C)c(N)c1=O [actinomycin-d] (0.833333 µM) | 0.164 |
| NC(=O)c1ccc(F)c2c1C[C@@H](N(C1CCC1)C1CCC1)CO2 [robalzotan] (10 µM) | 0.00904 |
| COc1cc2c(cc1OC)C(=O)C(CC1CCN(Cc3ccccc3)CC1)C2 (stereo not drawn) [donepezil] (10 µM) | 0.153 |
| COc1ccc(C(=O)Nc2sc3c(c2C(N)=O)CCCC3)cc1OC (10 µM) | -0.0466 |
| CCCS(=O)(=O)Nc1ccc(F)c(C(=O)c2c[nH]c3ncc(-c4ccc(Cl)cc4)cc23)c1F [vemurafenib] (10 µM) | 0.25 |
| C[C@@H]([C@@H](O)c1ccc(O)cc1)N1CCC(O)(c2ccccc2)CC1 [traxoprodil] (10 µM) | -0.037 |
| CCC(=O)O[C@@](Cc1ccccc1)(c1ccccc1)[C@@H](C)CN(C)C [levopropoxyphene] (10 µM) | -0.0577 |
| CCOC(=O)NNc1nncc2ccccc12 [todralazine] (10 µM) | 0.0897 |
| Cc1cncc(CN2CCC(=C3c4ccc(Cl)cc4CCc4cccnc43)CC2)c1 [rupatadine] (10 µM) | -0.0273 |
| CCCC(=O)Nc1cccc(NC(=O)c2ccccc2Br)c1 (10 µM) | -0.131 |
| CC[C@]1(O)C[C@@H]2CN(CCc3c([nH]c4ccccc34)[C@@](C(=O)OC)(c3cc4c(cc3OC)N(C)[C@H]3[C@@](O)(C(N)=O)[C@H](O)[C@]5(CC)C=CCN6CC[C@]43[C@@H]65)C2)C1 [vindesine] (10 µM) | -0.107 |
| CCCCCCCCCCCCCCCC[n+]1ccn(Cc2ccccc2)c1C (0.833333 µM) | 0.0516 |
| COc1cc2c(cc1OC)CC(=O)N(CCCN(C)C[C@H]1Cc3cc(OC)c(OC)cc31)CC2 [ivabradine] (10 µM) | 0.15 |
| CN1CCC(=C2c3ccccc3CCn3c(C=O)cnc32)CC1 [alcaftadine] (10 µM) | 0.0541 |
| C=CC(=O)N1CCC(Oc2cc3c(Nc4ccc(Cl)c(Cl)c4F)ncnc3cc2OC)CC1 [poziotinib] (10 µM) | -0.0962 |
| c1ccc2c(Cc3c[nH]c4ccccc34)c[nH]c2c1 [3,3'-diindolylmethane] (10 µM) | 0.0838 |
| Cc1cccc(C)c1NC(=O)CN1CCCCCC1 [pincainide] (10 µM) | 0.00868 |
| CN(C)CCOC(C)(c1ccccc1)c1ccccn1 (stereo not drawn) [doxylamine] (10 µM) | 0.112 |
| CCN1C[C@]2(COC(=O)c3ccccc3N3C(=O)C[C@H](C)C3=O)CC[C@H](OC)[C@@]34[C@@H]5C[C@H]6[C@H](OC)[C@@H]5[C@](O)(C[C@@H]6OC)[C@](O)([C@@H](OC)[C@H]23)[C@@H]14 [methyllycaconitine] (10 µM) | 0.00671 |
| OC[C@H]1O[C@@H](O[C@@H]2[C@@H](CO)OC(O)(CO)[C@H]2O)[C@H](O)[C@@H](O)[C@H]1O (mixture of isomers) [lactulose] (10 µM) | -0.0368 |
| C#C[C@]1(O)CC[C@H]2[C@@H]3CCC4=CC(=O)CC[C@@H]4[C@H]3C(=C)C[C@@]21CC [etonogestrel] (10 µM) | 0.249 |
| O=C1c2cccc(O)c2C(=O)c2c(O)cccc21 [dantron] (10 µM) | -0.0545 |
| Cc1ccc2c(c1CCC(=O)O)CC[C@@H](NS(=O)(=O)c1ccc(Cl)cc1)C2 [terutroban] (10 µM) | 0.115 |
| CCOC(=O)Nc1ccc(NCc2ccc(F)cc2)nc1N [flupirtine] (10 µM) | 0.0326 |
| C=C1CC[C@H](O)C/C1=C/C=C1\CCC[C@]2(C)[C@@H]([C@H](C)CCCC(C)C)CC[C@@H]12 [cholecalciferol] (10 µM) | -0.0066 |
| Nc1nc2[nH]cc(CCc3ccc(C(=O)N[C@@H](CCC(=O)O)C(=O)O)cc3)c2c(=O)[nH]1 [pemetrexed] (10 µM) | -0.15 |
